Experimental data as given in ChEMBL document CHEMBL3988442, “University of Dundee, Small-Polar-MMV Screening Library” (2021).
For some of these results: Measured potencies and affinities stand elsewhere.

Legend:
Set-up in all cases: scale not given: direction of the effect not stated beside the values
[1] = target: Protein translocase subunit SecA (Escherichia coli (strain K12)) (UniProt P10408); experiment: Assay to Identify E. coli SecA ATPase Inhibitors; assay type: functional; settings: 30 µM
Sequence of Protein translocase subunit SecA (Escherichia coli (strain K12)) (P10408 whole entry): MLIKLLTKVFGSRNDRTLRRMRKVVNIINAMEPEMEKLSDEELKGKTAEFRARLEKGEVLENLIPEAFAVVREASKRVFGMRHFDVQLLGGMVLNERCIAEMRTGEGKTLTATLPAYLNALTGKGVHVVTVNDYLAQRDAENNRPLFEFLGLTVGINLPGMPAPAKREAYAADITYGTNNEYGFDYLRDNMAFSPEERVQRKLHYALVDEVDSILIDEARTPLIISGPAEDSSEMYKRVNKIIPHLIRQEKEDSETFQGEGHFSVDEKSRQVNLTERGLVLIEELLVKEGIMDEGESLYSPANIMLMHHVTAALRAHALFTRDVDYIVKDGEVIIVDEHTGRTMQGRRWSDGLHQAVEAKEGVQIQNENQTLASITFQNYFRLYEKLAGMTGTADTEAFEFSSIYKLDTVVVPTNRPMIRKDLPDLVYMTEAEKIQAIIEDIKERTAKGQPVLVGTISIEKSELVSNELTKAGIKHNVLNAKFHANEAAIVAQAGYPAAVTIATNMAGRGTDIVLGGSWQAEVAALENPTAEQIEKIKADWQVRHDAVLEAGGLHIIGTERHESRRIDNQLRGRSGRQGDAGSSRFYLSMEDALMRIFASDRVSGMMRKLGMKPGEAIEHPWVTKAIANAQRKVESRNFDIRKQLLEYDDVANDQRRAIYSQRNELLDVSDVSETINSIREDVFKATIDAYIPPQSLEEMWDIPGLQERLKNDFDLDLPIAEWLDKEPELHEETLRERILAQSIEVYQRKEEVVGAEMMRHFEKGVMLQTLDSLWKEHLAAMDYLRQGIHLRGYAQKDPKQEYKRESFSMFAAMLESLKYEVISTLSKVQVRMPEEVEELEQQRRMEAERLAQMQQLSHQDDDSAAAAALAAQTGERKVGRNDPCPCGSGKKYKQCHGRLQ

[2] = target: T1, Ubiquitin-activating enzyme e1, putative (Leishmania donovani (strain BPK282A1)) (UniProt E9BSI1); experiment: Leishmania donovani Ubiquitin Activating Enzyme (LdE1); assay type: functional; settings: 30 µM
T1 sequence (whole entry): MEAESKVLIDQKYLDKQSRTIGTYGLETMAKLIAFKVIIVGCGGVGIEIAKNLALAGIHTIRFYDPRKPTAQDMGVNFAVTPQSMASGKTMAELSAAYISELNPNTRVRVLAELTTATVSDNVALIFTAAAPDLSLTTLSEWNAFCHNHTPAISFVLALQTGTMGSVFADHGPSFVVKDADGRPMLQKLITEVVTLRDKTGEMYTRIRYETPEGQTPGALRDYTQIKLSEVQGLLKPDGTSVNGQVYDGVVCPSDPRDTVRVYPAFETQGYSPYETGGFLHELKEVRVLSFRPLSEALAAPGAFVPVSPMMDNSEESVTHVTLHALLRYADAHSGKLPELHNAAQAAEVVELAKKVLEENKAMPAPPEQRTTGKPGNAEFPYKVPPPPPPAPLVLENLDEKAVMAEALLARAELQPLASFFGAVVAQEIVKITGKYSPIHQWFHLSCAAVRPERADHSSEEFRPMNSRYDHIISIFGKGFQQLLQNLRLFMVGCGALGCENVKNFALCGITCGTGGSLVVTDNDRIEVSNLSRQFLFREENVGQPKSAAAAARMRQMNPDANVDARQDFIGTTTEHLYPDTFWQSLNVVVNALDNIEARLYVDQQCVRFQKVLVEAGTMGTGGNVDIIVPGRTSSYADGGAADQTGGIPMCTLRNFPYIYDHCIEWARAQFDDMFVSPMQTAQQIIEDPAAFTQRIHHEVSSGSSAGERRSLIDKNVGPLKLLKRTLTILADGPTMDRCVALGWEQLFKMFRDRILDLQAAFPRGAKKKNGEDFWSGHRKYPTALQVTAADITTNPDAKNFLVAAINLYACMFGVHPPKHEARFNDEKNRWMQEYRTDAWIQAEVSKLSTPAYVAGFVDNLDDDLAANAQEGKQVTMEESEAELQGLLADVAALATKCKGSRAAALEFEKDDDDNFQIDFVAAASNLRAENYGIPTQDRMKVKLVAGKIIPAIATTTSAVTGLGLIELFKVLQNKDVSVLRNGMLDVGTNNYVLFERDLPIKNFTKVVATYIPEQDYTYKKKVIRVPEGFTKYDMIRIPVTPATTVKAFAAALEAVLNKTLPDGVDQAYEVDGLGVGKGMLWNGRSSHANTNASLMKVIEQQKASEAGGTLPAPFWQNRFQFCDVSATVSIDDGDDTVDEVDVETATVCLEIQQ

[3] = target: AMP-activated protein kinase, AMPK (Homo sapiens) (UniProt P54646+O43741+P54619+Q9UGJ0+Q9Y478+Q13131+Q9UGI9); experiment: AMP-dependent Kinase enzyme assay. An in vitro enzyme assay that detects ADP turnover that is directly proportional to AMPK activity. This uses naive AMPK that is activated during the assay with MK-8722; assay type: functional; settings: 30 µM
[4] = target: Sialic acid-binding Ig-like lectin 9 (Homo sapiens) (UniProt Q9Y336); experiment: Hs-Siglec9 ALPHAscreen SOP 20170721; settings: 10 µM
Sequence of Sialic acid-binding Ig-like lectin 9 (Homo sapiens) (Q9Y336 whole entry): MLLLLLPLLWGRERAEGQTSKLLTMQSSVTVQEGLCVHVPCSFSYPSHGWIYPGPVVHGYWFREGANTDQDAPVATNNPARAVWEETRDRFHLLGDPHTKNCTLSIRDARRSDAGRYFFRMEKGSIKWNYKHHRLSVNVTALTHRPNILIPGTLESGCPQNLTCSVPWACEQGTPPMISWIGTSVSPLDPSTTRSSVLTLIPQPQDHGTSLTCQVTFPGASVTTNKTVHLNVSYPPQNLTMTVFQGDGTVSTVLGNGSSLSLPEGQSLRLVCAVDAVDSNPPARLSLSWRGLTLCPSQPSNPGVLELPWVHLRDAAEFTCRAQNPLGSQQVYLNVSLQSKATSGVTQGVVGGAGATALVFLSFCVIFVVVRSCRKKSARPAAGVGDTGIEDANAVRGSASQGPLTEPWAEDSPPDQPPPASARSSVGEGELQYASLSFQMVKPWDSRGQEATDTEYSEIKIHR

[5] = test system: Trypanosoma cruzi; experiment: Trypanosoma cruzi phosphomannomutase and mannose-1-phosphate guanylyltransferase assay; assay type: functional; settings: 10 µM
[6] = target: T2, Arginase-2, mitochondrial (Homo sapiens) (UniProt P78540); experiment: in vitro enzyme assay to detect the production of urea directly proportional to the activity of Arginase II; assay type: functional; settings: 33.3 µM; further: in the data most compounds retested in dose-response had high values
T2 sequence (whole entry): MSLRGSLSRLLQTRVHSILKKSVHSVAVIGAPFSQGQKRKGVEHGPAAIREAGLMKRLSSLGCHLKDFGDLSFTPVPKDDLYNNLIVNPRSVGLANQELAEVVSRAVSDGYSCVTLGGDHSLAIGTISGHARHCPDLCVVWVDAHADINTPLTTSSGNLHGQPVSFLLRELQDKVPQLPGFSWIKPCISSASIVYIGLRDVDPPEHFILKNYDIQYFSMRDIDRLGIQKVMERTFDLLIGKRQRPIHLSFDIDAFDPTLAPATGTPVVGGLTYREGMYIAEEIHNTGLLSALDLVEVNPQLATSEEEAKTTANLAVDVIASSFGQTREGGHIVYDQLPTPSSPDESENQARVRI

[7] = target: T3, Proteasome subunit beta (Trypanosoma cruzi) (UniProt O96673); experiment: Trypanosoma cruzi proteasome chymotrypsin-like activity (TcProtChymo) assay.; further: in the data most compounds retested in dose-response had high values; assay type: functional; settings: 9.37 µM
T3 sequence (whole entry): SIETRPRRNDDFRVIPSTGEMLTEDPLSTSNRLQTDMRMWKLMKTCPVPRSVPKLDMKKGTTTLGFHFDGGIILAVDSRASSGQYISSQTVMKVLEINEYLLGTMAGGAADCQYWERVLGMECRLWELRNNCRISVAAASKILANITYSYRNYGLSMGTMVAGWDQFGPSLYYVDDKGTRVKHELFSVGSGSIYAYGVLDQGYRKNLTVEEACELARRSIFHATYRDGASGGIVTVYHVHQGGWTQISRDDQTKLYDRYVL

[8] = species: Homo sapiens; experiment: To identify inhibition of the IFN signalling (Jak-Stat) pathway via expression of an eGFP reporter gene under the control of an IFN-stimulated response element (ISRE) containing MxA promoter.; assay type: functional; settings: 30 µM
[9] = target: T4, Tyrosyl-tRNA synthetase, putative (Trypanosoma cruzi (strain CL Brener)) (UniProt Q4DSP6); experiment: Trypanosoma cruzi tyrosyl tRNA synthetase (TcYRS) _High Tyrosine SOP; assay type: functional; settings: 30 µM; further: in the data most compounds retested in dose-response had high values
T4 sequence (whole entry): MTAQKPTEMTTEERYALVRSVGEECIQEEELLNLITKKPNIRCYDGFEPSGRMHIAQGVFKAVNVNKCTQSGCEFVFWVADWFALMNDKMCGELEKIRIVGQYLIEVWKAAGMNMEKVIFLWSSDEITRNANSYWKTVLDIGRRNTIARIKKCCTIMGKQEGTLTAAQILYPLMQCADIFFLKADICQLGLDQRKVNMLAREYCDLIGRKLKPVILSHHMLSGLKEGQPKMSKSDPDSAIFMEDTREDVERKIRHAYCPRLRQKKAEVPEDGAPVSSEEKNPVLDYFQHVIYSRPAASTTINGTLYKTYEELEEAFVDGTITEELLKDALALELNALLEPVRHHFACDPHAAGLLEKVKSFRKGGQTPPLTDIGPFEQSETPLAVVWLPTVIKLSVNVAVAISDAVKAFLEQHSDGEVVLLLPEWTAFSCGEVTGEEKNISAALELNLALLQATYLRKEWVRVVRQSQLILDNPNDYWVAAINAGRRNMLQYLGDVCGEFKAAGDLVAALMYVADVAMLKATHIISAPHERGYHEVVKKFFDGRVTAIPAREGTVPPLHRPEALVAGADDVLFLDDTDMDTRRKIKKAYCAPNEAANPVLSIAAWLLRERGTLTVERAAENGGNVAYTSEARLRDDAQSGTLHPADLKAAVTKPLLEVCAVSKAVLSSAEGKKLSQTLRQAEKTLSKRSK

[10] = target: T4, Tyrosyl-tRNA synthetase, putative (Trypanosoma cruzi (strain CL Brener)); experiment: Trypanosoma cruzi tyrosyl tRNA synthetase (TcYRS) SOP; assay type: functional; settings: 30 µM
[11] = target: Chromo domain-containing protein 1 (Saccharomyces cerevisiae (strain ATCC 204508 / S288c) (Baker's yeast)) (UniProt P32657); experiment: ScCHD-1 Enzyme Inhibition Assay; assay type: functional; settings: 30 µM; further: in the data most compounds retested in dose-response had high values
Sequence of Chromo domain-containing protein 1 (Saccharomyces cerevisiae (strain ATCC 204508 / S288c) (Baker's yeast)) (P32657 whole entry, the tested form may be a part): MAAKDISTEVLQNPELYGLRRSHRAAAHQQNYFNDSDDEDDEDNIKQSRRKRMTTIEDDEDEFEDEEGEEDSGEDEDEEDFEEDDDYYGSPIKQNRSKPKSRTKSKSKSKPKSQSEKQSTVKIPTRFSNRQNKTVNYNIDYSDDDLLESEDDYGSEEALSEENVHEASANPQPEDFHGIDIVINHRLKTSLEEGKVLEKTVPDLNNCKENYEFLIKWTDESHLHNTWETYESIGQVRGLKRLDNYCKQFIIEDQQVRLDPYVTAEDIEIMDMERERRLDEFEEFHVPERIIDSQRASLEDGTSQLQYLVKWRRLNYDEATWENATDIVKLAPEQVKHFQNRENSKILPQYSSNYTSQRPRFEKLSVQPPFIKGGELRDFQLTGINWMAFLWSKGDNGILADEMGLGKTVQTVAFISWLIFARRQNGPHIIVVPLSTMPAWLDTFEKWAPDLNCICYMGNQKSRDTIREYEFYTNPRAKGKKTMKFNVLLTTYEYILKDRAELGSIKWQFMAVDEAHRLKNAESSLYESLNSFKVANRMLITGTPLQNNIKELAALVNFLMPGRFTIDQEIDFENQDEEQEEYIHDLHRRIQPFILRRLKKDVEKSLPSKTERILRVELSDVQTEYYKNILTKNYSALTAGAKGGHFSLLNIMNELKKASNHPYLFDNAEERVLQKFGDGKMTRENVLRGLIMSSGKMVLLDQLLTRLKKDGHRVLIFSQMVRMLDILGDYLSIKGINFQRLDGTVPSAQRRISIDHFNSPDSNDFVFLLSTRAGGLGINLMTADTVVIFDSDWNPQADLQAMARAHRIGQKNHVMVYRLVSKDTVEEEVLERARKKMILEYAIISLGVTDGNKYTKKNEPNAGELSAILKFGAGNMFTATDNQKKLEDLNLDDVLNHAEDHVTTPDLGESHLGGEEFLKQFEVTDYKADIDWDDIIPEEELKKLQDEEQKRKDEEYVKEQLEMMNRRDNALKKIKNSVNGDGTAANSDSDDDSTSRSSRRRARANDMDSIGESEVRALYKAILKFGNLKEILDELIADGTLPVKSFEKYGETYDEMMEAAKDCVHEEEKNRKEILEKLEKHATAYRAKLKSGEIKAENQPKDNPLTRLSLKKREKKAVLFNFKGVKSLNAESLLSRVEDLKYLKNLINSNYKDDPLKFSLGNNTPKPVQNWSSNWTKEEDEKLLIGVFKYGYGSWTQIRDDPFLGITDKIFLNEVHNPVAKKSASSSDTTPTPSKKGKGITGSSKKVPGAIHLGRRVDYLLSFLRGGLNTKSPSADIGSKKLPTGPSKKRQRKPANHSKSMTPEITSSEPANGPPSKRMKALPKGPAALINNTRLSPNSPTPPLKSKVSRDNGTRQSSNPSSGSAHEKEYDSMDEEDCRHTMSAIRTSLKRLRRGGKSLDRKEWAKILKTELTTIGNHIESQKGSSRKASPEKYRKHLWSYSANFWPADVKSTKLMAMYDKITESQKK

Structure (SMILES) | Percent Effect [1] | Percent Effect [2] | Percent Effect [3] | Percent Effect [4] | Percent Effect [5] | Percent Effect [6] | Percent Effect [7] | Percent Effect [8] | Percent Effect [9] | Percent Effect [10] | Percent Effect [11]
CC(C)c1nccn1C1CCCN(C(=O)c2cnn(C)c2C2CC2)C1 (stereo unspecified) | -1.82% | 13.2% | -2.81% | -2.13% | 2.71% | -5.75% | 6.34% | -7.13% | 13.3% | 25.9% | -8.69%
CCCC(NC(=O)c1ccc(OC)cc1F)c1nnn[nH]1 (stereo unspecified) | -2.26% | 5.33% | -8.28% | 11.5% | 5.16% | 17.2% | 9.24% | -13.2% | 4.92% | 8.64% | -4.91%
Fc1ccc(CN2CCO[C@H]3[C@H](OCCN4CCCC4)CC[C@@H]32)cc1 | 7.01% | 10.7% | 5.78% | 7.14% | -4.05% | -51.1% | 12.8% | -9.42% | 5.21% | 12.5% | -3.68%
CCN(Cc1nc2c(cnn2C)c(=O)[nH]1)c1cccc(F)c1 | -1.38% | 11.4% | 6.32% | 2.17% | -2.36% | -6.24% | 15.3% | 9.49% | 1.04% | 15.2% | -15.7%
Cc1noc([C@@]23CCO[C@@H]2CCN(C(=O)c2sccc2C)C3)n1 | -3.07% | 5.33% | 2.33% | -2.88% | 2.12% | -46.1% | 0.513% | 1.48% | 1.04% | 0% | 1.44%
O=C(NCCCNC(=O)c1cccc(O)c1)NCc1ccccc1F | -2.42% | 15.8% | 0.229% | 0.609% | 2.63% | -5.92% | 14.9% | 1.72% | 3.19% | 15.6% | -3.65%
CNc1nc(CNC(=O)Nc2cccc(F)c2C)cs1 | -0.623% | -2.63% | -1.93% | 5.4% | -1.32% | 1.15% | 5.18% | 8.24% | 1.47% | -2.44% | 5.82%
N#Cc1ccnc(N2CCN(Cc3cccc(F)c3)CC2)c1 | -3.54% | 18.9% | -3.8% | 19.9% | 4.2% | 3.23% | 9.01% | 4.37% | 4.3% | 16.1% | -8.71%
CC(C)c1noc(C(C)N2CCN(Cc3ccccc3C#N)CC2)n1 (stereo unspecified) | -0.614% | -2.63% | -8.38% | 2.79% | 4.58% | -2.52% | 3.81% | 10.1% | -3.45% | 3.7% | 2.36%
COc1cc(C(=O)N(Cc2ccco2)C2CC2)cc2c1OCCO2 | -0.29% | -2.63% | 8.94% | 6.17% | -1.46% | -5.92% | 6.81% | 6.99% | 2.13% | 2.6% | 0.909%
Cc1nn(C)c(C)c1CC(=O)N1CCC(Nc2cccnn2)CC1 | -5.77% | -13.2% | -1.31% | -4.49% | 9.59% | -1.92% | 5.85% | 9.42% | 5.39% | 9.76% | -11.7%
